MBNL1 CUG block – inhibitors of human MBNL1 binding to CUG repeat RNA; 280,000 tested, 0.036% active; Potency, µM (highest dose often 57.5 µM), for the others: top-dose activity change, negative = inhibition, actives largely listed as inhibitors; TR-FRET MBNL1-His/biotin-(CUG)12 binding, 665/545 ratio; Q9NR56; AID 2675; active means well fitted inhibition curve with a large enough effect in the signal ratio, with a control signal flat, not every such curve was filed as active; inconclusive means small, poorly fitted or top-dose-only effect, or effect the other way, or a change in a side signal; inactive means no such curve, though single readings can be large or run the other way; the % refers to the signal ratio; further: on the % scale 0 is the no-effect control and ±100 the full control effect
Target sequence (Q9NR56 whole entry, looked up): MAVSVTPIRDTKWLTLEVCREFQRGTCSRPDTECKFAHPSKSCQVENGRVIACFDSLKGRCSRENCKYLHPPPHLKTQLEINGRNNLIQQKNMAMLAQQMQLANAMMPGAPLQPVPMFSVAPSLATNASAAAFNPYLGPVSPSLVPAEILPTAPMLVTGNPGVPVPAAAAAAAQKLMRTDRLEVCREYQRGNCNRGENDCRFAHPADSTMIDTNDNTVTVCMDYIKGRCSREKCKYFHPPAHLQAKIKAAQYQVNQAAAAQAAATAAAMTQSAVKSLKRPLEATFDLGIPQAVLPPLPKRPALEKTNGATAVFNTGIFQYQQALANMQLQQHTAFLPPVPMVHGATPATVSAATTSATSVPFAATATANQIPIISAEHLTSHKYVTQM
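Compound titration spanned 92 nM–58 uM against the MBNL1-His/biotin-(CUG)12 complex. After 60 min at room temperature with 5 nM streptavidin-XL665 and 0.055 ng/ul terbium anti-His, ratiometric 665/545 nm emission (Ex 340 nm) normalized to controls.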
Abeta yeast res – A-beta toxicity reversal in yeast. yeast expressing A-beta42, growth rescue, OD600, 48 h; response scale: 0% DMSO, 100% iron-clioquinol control. Potency, µM (series often up to 46.1 µM), hits mostly activators. 410,000 tested, 0.063% active. AID 1347071; further: nearly all actives have a fitted effect of over 55% in size
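Growth rescue measured by 600 nm absorbance after 48 h yeast culture at 30 C with compound. Values normalized between DMSO and an equimolar ferric chloride plus clioquinol control.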
FUS yeast rescue – suppressors of FUS proteinopathy in yeast | S. cerevisiae FUS-expressing, growth rescue, OD600, 24 h | Potency, µM (doses to about 76.6 µM), hits mostly activators | 390,000 tested, 0.24% active;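 further: plate controls were DMSO vehicle for no effect and reference control for full effect; nearly all actives have a fitted effect of over 55% in size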
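Galactose (2%) drives FUS expression in yeast precultured in raffinose; seeding density OD 0.005. Test compounds incubated 24hr at 30C and 99% humidity before absorbance at 600 nm was measured.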
TDP43 rescue – inhibitors of TDP-43 toxicity in yeast; TDP-43 expressing yeast growth rescue, BacTiter-Glo, 24 h; Potency, µM (titrated, usually from 46.1 µM), for the others: at the top dose growth rescue (activation), most hits filed as activators; 410,000 tested, 1.8% active; further: % of control where 0% means no effect; nearly all actives have a fitted effect of over 50% in size
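Luminescence from BacTiter-Glo reports growth of TDP-43-expressing yeast after 24 hr at 30 deg C with compound. Cells were raffinose-pregrown to mid-log, then seeded in galactose medium at OD600=0.02.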
aSyn rescue – rescues yeast growth from alpha-synuclein toxicity; Yeast expressing alpha-synuclein, growth rescue, BacTiter-Glo, 24 h; Potency, µM (highest dose often 46.1 µM), inactives show top-dose growth rescue (activation), usual class: activators; 370,000 tested, 0.14% active; further: % of control where 0% means no effect; nearly all actives have a fitted effect of over 65% in size
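Screening used galactose-induced yeast with toxic alpha-synuclein levels, exposed to compound for 24 hr at 30 deg C. Cell growth, read with BacTiter-Glo luminescence, gave the measured signal.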
GRP78 ERSR act – ER stress response induction in glioma | U87-MG GRP78 promoter luciferase reporter, 16 h | Potency, µM, without a hit: at the top dose activation, hits mostly activators | 420,000 tested, 0.02% active | AID 602332; further: series mostly up to about 76 µM; % of control where 0% means no effect; nearly all actives have a fitted effect of over 35% in size
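Stably transfected U87-MG glioma cells carrying a GRP78-based luciferase sensor; 16 h compound incubation. Luminescence end-point read 10 min after Bright-Glo addition at room temperature.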
The depositor's hits bear a star; i = inactive; ? = inconclusive; . = no result shown. Hits are enriched below; roughly 2% of the tested compounds scored in any of these assays. Unless noted, the call rests on the fitted dose curve; in most records, active means well fitted curve in the direction sought with a large enough effect; inconclusive means small, poorly fitted or top-dose-only effect, or another doubt; inactive means no such curve, though single readings can be large; an effect the other way counts as inactive or inconclusive. Potency means the concentration at half of the fitted maximal effect.

SMILES | MBNL1 CUG block | Abeta yeast res | FUS yeast rescue | TDP43 rescue | aSyn rescue | GRP78 ERSR act
CC(=O)c1ccc(NC(=O)N2CCN(c3cccc(Cl)c3)CC2)cc1 | 3.1% | i | i | 12.6µM* | 2.5% | -1.6%
OC(c1ccccc1)c1nc(-c2ccc(Cl)cc2)cs1 (configuration not stated) | . | i | i | 35.5µM* | ? | 5.1%
Nc1ccc(-c2nnc(-c3ccc(N)cc3)o2)cc1 | 11.4% | i | i | -9.7% | -2.5% | -5.2%
COc1cccc(OCC(=O)NC2CC(=O)N(c3cccc(OC)c3)C2)c1 (configuration not stated) | . | i | i | 9.5% | . | -1.7%
COc1ccc(C(=O)NC(=S)NNC(=O)c2ccco2)cc1 | 6.5% | ? | i | -21.7% | 9.5% | 3.8%
COc1cc(N2C(=O)c3ccccc3C2=O)c(Cl)cc1C(=O)OCC(=O)NCc1ccco1 | -1.2% | i | 15.8µM* | 12.6% | -6.9% | -4.5%
O=C(NCc1ccccn1)c1cnn(-c2nccc(-c3cc4ccccc4o3)n2)c1C1CC1 | . | . | . | . | . | -2.6%
CC(=O)N1N=C(c2cccs2)CC1c1cccc([N+](=O)[O-])c1 (configuration not stated) | ? | i | i | ? | 10.5% | -2.5%
Cc1ccc(NC(=O)/C=C\C(=O)O)c([N+](=O)[O-])c1 | ? | i | . | ? | -6.0% | -3.3%
CCOC(=O)[C@@]12CN(C(=O)OC(C)(C)C)CC=C1N(Cc1ccc(OC)cc1)C(=O)[C@H]2CC(=O)NCC12CC3CC(CC(C3)C1)C2 | . | . | i | . | . | .
O=C(NCc1ccncc1)c1cnn(-c2nccc(-c3cccs3)n2)c1C1CC1 | . | . | . | . | . | -5.6%
COc1cc(Cl)nn(-c2ccccc2)c1=O | -6.4% | i | . | 3.1% | -0.9% | -3.0%
O=C(COc1cccnc1[N+](=O)[O-])Nc1ccccc1Sc1ccccc1 | 19.8% | i | . | 14.1µM* | 25.6% | -0.8%
O=c1cc(CNc2cc(C(F)(F)F)cc(C(F)(F)F)c2)nc2sccn12 | -2.9% | i | . | 17.8µM* | -9.5% | -5.1%
COc1ccc(S(=O)(=O)N(C)C[C@H]2Oc3ccc(NC(=O)Cc4ccccc4)cc3C(=O)N([C@H](C)CO)C[C@@H]2C)cc1 | . | i | 28.2µM* | 18.0% | 1.0% | -1.6%
Cc1ccc(C(=O)N(Cc2cc3cc4c(cc3nc2N2CCOCC2)CCC4)CC2CCCO2)s1 (configuration not stated) | . | . | . | . | . | 0.0%
CCCOc1ccc(CNC(=S)Nc2ccccc2)cc1Cl | -6.5% | 11.2µM* | i | ? | -8.3% | -1.6%
Cc1ccc(C)c(C(=O)COC(=O)c2n[nH]c3ccccc23)c1 | . | i | i | 20µM* | ? | 1.1%
Cc1c(C(=O)N2CCN(c3cccc(Cl)c3)CC2)cccc1[N+](=O)[O-] | 13.2% | ? | i | 22.4µM* | 23.3% | -2.0%
CC(C)CSc1nnc(-c2ccco2)n1C | . | . | i | . | . | .
CCN(CC)c1ccc(/C=N/NC(=O)Cc2nnc(NC(=O)Nc3ccccc3)s2)cc1 | 3.5% | i | 17.8µM* | 1.8% | 1.1% | 7.0%
O=C(Nc1nc(-c2ccccc2)cs1)c1cccs1 | -9.3% | i | i | 12.6µM* | -29.7% | 10.3%
O=C(N/N=C/C=C/c1ccccc1)c1ccncc1 | ? | i | i | 9.7% | 5.7% | -2.6%
COc1cc(NC(=O)NC2CCCCN(Cc3cccc(Cl)c3)C2=O)cc(OC)c1 (configuration not stated) | . | . | i | . | . | .
COc1ccccc1NS(=O)(=O)c1ccc2ccccc2c1 | 4.2% | i | i | 20µM* | 26.0% | -6.1%
SMILES | MBNL1 CUG block | Abeta yeast res | FUS yeast rescue | TDP43 rescue | aSyn rescue | GRP78 ERSR act
COc1cccc(C2=CC(c3ccc(C)cc3)n3ncnc3N2)c1 (configuration not stated) | 29.0% | . | . | . | . | .
COc1ccc(C(=O)Nc2ccc(N3CCOCC3)cc2)cc1OC | -8.3% | i | i | -17.9% | -26.1% | -2.1%
O=P(O)(O)OC(Cn1cncn1)(Cn1cncn1)c1ccc(F)cc1F | . | . | . | . | . | -2.6%
O=c1ccc(-c2ccccc2)nn1Cc1ccccc1 | . | i | i | 22.4µM* | -1.1% | 3.4%
COc1cc(C(C(=O)NC2CCCCC2)N(C(=O)Cc2c[nH]c3ccccc23)c2ccccc2C)cc(OC)c1OC (configuration not stated) | ? | i | 22.4µM* | 13.8% | 4.4% | -3.5%
CCN(CC)S(=O)(=O)c1ccc(Cl)c(NC(=O)COC(=O)C2CCCCC2)c1 | . | 11.2µM* | i | 12.5% | 15.8% | -6.3%
O=C(CCc1nc(-c2ccccc2F)no1)NCCc1ccc(F)cc1 | . | . | i | . | . | .
COc1ccccc1C(=O)N[C@@H]1c2ccccc2C2(CCN(Cc3cnn(C)c3C)CC2)[C@H]1O | . | . | . | . | . | -0.6%
Clc1ccc(-n2nnnc2Sc2ncnc3sccc23)cc1 | . | i | i | 10µM* | -47.9% | -16.5%
C=CCn1c2ccccc2c(=O)c2cc(C#Cc3ccccn3)ccc21 | . | i | i | 20µM* | -24.5% | 2.2%
Cc1ccc(NC(=S)NNC(=O)CSc2nnc(SCc3cccc4ccccc34)s2)cc1 | . | . | i | . | . | .
O=C(N/N=C/C(Br)=C/c1ccccc1)c1ccccc1F | ? | i | i | 14.1µM* | -16.1% | -7.4%
C=CCNC(=O)c1ccc(CSc2nc3ccccc3s2)cc1 | ? | i | i | 17.8µM* | -3.9% | 6.1%
O=C(Nc1nc(-c2ccccn2)cs1)C1CCCC1 | . | ? | i | 20µM* | 16.6% | 5.5%
Cc1cc(Cl)ccc1C(=O)C1CCCN(C(=O)c2ccsc2)C1 (configuration not stated) | . | i | i | 12.6µM* | 9.9% | -2.5%
O=C(O)Cc1ccc2sc(-c3ccccc3)nc2c1 | 5.7% | i | . | 3.16µM* | -27.0% | 0.9%
COc1ccc(-c2cc(C(=O)OC3CCOC3=O)c3ccccc3n2)cc1 (configuration not stated) | ? | i | i | 15.8µM* | -5.5% | 8.3%
Cc1cccc2cc(CN(CC3CCCO3)C(=O)C3CC3)c(N(C)C)nc12 (configuration not stated) | . | . | . | . | . | -3.3%
Cc1ccccc1NC(=O)COC(=O)CC1CCCC1 | . | i | i | -19.8% | 1.1% | 3.1%
COc1ccc(N/C(C)=C/C(=O)c2ccccc2)cc1 | 26.8% | i | . | 16.6% | -4.4% | 5.5%

Screens deposited in PubChem by National Center for Advancing Translational Sciences (NCATS).
